Laboratory results as given in PubChem BioAssay AID504847 (National Center for Advancing Translational Sciences (NCATS), 2011).
Several values for one entry are separate records, joined by “and”; a condition that tells them apart may be missing. Equal values may be shown once. Screen size: about 400,000 compounds; about 3,700 (0.93%) were called active. Not shown: some 3% with an inconclusive outcome. Many of the other results were omitted from the sample, so actives are more common in it than they were. A number with no mark means an inactive call. Calls come from the whole dose curve; as a rule, active = well fitted inhibition curve with a large enough effect; inconclusive = small, poorly fitted or top-dose-only effect, or another doubt; inactive = no such curve, though single readings can be large or run the other way.

What follows are molecules tested against Vitamin D3 receptor (Homo sapiens) (UniProt P11473) (assay: Inhibitors of the vitamin D receptor (VDR): qHTS). Settings: VDR-SRC2-3 peptide fluorescence polarization, 2 h; max response, negative = inhibition: hits give low values.
Sequence of Vitamin D3 receptor (Homo sapiens) (P11473 whole entry, looked up): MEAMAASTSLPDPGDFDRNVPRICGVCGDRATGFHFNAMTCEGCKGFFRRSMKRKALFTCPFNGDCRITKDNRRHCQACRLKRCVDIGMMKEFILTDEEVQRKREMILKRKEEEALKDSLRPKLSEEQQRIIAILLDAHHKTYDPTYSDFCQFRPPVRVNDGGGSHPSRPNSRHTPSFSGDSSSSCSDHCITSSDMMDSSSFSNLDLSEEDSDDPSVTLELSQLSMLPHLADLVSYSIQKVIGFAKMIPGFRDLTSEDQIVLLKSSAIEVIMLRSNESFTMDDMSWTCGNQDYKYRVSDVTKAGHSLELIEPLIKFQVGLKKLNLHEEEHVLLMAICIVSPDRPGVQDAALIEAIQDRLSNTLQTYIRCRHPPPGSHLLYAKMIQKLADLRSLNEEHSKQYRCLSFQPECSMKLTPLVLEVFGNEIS
Summary of the method: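 Measured by FP: displacement of SRC2-3 coactivator peptide from VDR by library compounds, following a two-hour ambient incubation.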
% is set by controls: 0 for no effect and ±100 for the full control effect; potency is the fitted concentration of half-maximal effect.

SMILES | max response, negative = inhibition | Potency
O=C(CN1CCOCC1)Nc1cccc([N+](=O)[O-])c1 | -1.57% | 
COc1ccc(CS(=O)/C(Cl)=C(/Cl)C(=O)Nc2ccc(OC)nc2)cc1 (stereo not drawn) |  | 20 µM (active)
CSc1nc(N(C)NC(=O)c2cccc(C)c2)c2ccccc2n1 | 6.12% | 
CCCC[C@H]1C(=O)N(c2ccccc2)N(c2ccc(O)cc2)C1=O |  | 10 µM (active)
CC1(C)CCc2cc(S(=O)(=O)N3CCN(c4nc(-c5cccs5)nc5ccccc45)CC3)ccc2O1 | -7.78% | 
N#Cc1c(-c2ccc(F)cc2)nc(-c2ccccc2)[nH]c1=O | 13.1% | 
Cc1sc2ncn(CC(=O)N3CCN(c4ccc(F)cc4)CC3)c(=O)c2c1S(=O)(=O)N1CCN(c2ncccn2)CC1 | -10.1% | 
COC(=O)c1sc(-c2ccc(C(C)(C)C)cc2)cc1NC(=O)/C=C/C(=O)O |  | 28.2 µM (active)
COc1ccc(NC(=O)c2ccco2)cc1NC(=O)COc1ccc(C)c(C)c1 | 5.81% | 
Cc1ccc(C2C=C(c3ccc(Cl)cc3)Nc3nc(NC(=O)CCC(=O)O)nn32)cc1 (stereo not drawn) | -1.64% | 
Cn1c(=O)c2c(ncn2CC(=O)Nc2cccc(C(F)(F)F)c2)n(C)c1=O | 2.35% | 
O=C(/C=C/c1cccc(F)c1)NC1CC1 | 0.0804% | 
O=C(Nc1ccccc1Cl)N1CCC(CN2CCCCC2)CC1 | 4.52% | 
CC(=O)OC1CCC2(O)CC1(C)CCC1C2CC1(C)C (stereo not drawn) | -16.3% | 
Cc1nn2c(=O)cc(COC(=O)c3cccc(NC(=O)COc4ccccc4Cl)c3)nc2s1 | 9.23% | 
CCCCCCCCCCCCCCCCO | 0.1% and 6.37% | 
CCOC(=O)C1=NO[C@@]2(C=C(Br)C(=O)[C@H]3O[C@H]32)C1 |  | 11.2 µM (active)
COc1ccc(CCNC(=O)c2cc3cccc4c3n2CC(C)S4)c(OC)c1OC (stereo not drawn) | 4.11% | 
Cc1cc(C(=O)Nc2cccc(C(F)(F)F)c2)c2c(C)nn(-c3cccc(F)c3)c2n1 | -0.555% | 
CO[C@@]12[C@@H](COC(N)=O)C3=C(C(=O)C(C)=C(N)C3=O)N1C[C@@H]1N[C@@H]12 | 1.74% | 
CSc1ccccc1C(=O)Nc1cccc(C(C)=O)c1 |  | 39.8 µM (active)
CCc1nn(CC(=O)N2CCN(c3ccc(Cl)cc3)CC2)c(=O)c2cc3occc3n12 | 22.3% | 

SMILES | max response, negative = inhibition | Potency
C=C1C(=CC=C2CCC[C@@]3(C)[C@@H]2CC[C@H]3[C@H](C)CCCC(C)C)C[C@@H](O)C[C@@H]1O | 8.33% | 
Cc1cccc(C(=O)Nc2ccc(C(=O)/C=C/c3cccs3)cc2)c1 | 5.44% | 
COc1cccc(-c2nc(Nc3ccncc3)c3ccccc3n2)c1 | 16.5% | 
CSc1nc(C)cc(SC(C(C)=O)C(=O)Nc2ccccc2)n1 (stereo not drawn) |  | 79.4 µM (active)
Cc1ccc(S(=O)(=O)N2CCN(C(=O)N3CCOCC3)CC2)c(C)c1 | -13.6% | 
CC1CCc2noc(NC(=O)c3ccc([N+](=O)[O-])cc3)c2C1 (stereo not drawn) | 20% | 
CCOc1ccc(NC(=O)c2c(NC(=O)Cc3ccccc3)sc3c2CCCCC3)cc1 |  | 17.8 µM (active)
CCCCn1c(=O)c2oc3ccccc3c2n(CC(=O)Nc2ccccc2OC)c1=O | 4.96% | 
C=CCOc1ccc(/C=N/NC(=O)C(C)Sc2ccccn2)cc1OCC (stereo not drawn) | -3.04% | 
Cc1oc2ncnc(N3CCOCC3)c2c1C(=O)NCCc1ccccc1 | 9.03% | 
CCn1c(SCC(=O)Nc2sc(C)c(C)c2C#N)nnc1C1CC1 | 1.75% | 
N#Cc1c(C(F)(F)F)cc(-c2ccc(Cl)cc2)nc1SCC(=O)O | -2.18% | 
CCOc1cc(C(=O)OCC(=O)Nc2cccc(C)c2)ccc1OCC(=O)N1CCOCC1 | 8.55% | 
Cc1ccc(CNC(=O)CCc2c(C)nc3nc(CNC(=O)OC(C)(C)C)nn3c2C)cc1 | 6.84% | 
O=C(CSc1nccn1C1CCCC1)Nc1cc(C(F)(F)F)ccc1Cl | 24.3% | 
CCCCOc1ccc(Cn2c(=O)oc3ccc(C)cc32)cc1OC | -6.99% | 
COc1cc(C2CC(=O)N3CN(Cc4ccccc4)CSC3=C2C#N)ccc1OCc1ccccc1 (stereo not drawn) |  | 22.4 µM (active)
Cc1cccc2nc(-c3ccc(Cl)s3)c(Nc3ccc4c(c3)OCCO4)n12 | -14.5% | 
Cc1ccc(-n2c(=O)c3cccnc3n2CC(=O)Nc2ccccc2C(F)(F)F)cc1C | 10.3% | 
Cc1cc(Cl)ccc1OCC(=O)N(Cc1ccc(N(C)C)cc1)C1CCS(=O)(=O)C1 (stereo not drawn) | 9.26% | 
COc1cccc(C(=O)CC(=O)C(=O)Nc2ccc([N+](=O)[O-])cc2C)c1 | -6.66% | 
Clc1cccc(-n2ncc3c(NCCc4ccccc4)ncnc32)c1 | 2.94% | 

SMILES | max response, negative = inhibition | Potency
CC(C)=CCN1CCC2(CCc3ccccc32)CC1 | 10% | 
CN(C)c1nccc(NCc2ccccc2)c1C#N | 28.6% | 
Cc1nc2ccn(Cc3cccnc3)c(=O)c2cc1C(=O)N1CCN(c2ccccc2F)CC1 | -2.65% | 
COc1ccc(-c2nc3cnc(Oc4ccccc4)nc3n(Cc3cccs3)c2=O)cc1 | -0.524% | 
Cc1cccc(-n2ccnc2SCC(=O)Nc2cccc3ccccc23)c1C | 21% | 
Cc1ccccc1CSc1nc2c([nH]c3ccccc32)c(=O)n1C | 2.18% | 
COc1cccc2c1cc1c(=O)n(CC(=O)N3CCN(c4cccc(Cl)c4)CC3)nc(C)n12 | -15.1% | 
Cc1[nH]c(=O)c(C(=O)/C=C/c2ccccc2)c2c1CCCC2 | -23.7% | 
CN(C)c1nc(=Nc2cccc(Cl)c2)ss1 |  | 25.1 µM (active)
CCc1ccccc1N1CC(c2nc3ccccc3n2CCCCOc2ccccc2)CC1=O (stereo not drawn) | 13.5% | 
Cc1ccc(C2c3[nH]c4ccccc4c3CCN2C(=O)c2cccc(C)c2)cc1 (stereo not drawn) | 4% | 
Cc1ccc(-n2c(SCC(=O)c3ccccc3)nc3c([nH]c4ccccc43)c2=O)cc1 | 23.5% | 
FC(F)(F)C1CCCN(c2nsc3ccccc23)C1 (stereo not drawn) |  | 20 µM (active)
COc1ccc(N2CCN(c3nc(-c4ccccc4F)nc4ccccc34)CC2)cc1 | 21.1% | 
COc1ccc(Cn2c(=O)[nH]c3cc(C(=O)N4CCN(C(=O)c5ccco5)CC4)ccc3c2=O)cc1 | -6.06% | 
COc1ccc(Cl)cc1NC(=O)c1sc2nc3c(cc2c1N)CN(C)CC3 | -1.58% | 
CCOc1ccc(C(=O)CCC(=O)Nc2ccncc2)cc1 | -4.74% | 
COc1ccc(NC(=O)c2sc3nc[nH]c(=O)c3c2C)cc1 | 6.76% | 
Cc1ccccc1C1=N/C(=C/c2cccnc2)C(=O)O1 |  | 70.8 µM (active)
COC(=O)c1cccc(-n2[nH]nnc2=S)c1 |  | 79.4 µM (active)
CC1CCN(C(=S)c2ccc(-c3ccc(Cl)cc3Cl)o2)CC1 |  | 79.4 µM (active)
Cc1ccc(C(=O)Nc2ccc3[nH]c(=O)c(=O)[nH]c3c2)cc1 | -3.19% | 

SMILES | max response, negative = inhibition | Potency
CCOc1cccc(NC(=O)CSc2ncc(-c3ccc(Cl)cc3)[nH]2)c1 | -19.8% | 
O=Cc1cn(-c2ccccc2)nc1-c1ccccn1 | 0.792% | 
CCN(CC)S(=O)(=O)c1ccc2c(c1)nc(CN(C)C(=O)Nc1ccc(Cl)cc1)n2C | 11% | 
C[C@@H]1O[C@@H](OC[C@H]2O[C@@H](Oc3c(-c4cccc(O)c4O)oc4cc(O)cc(O)c4c3=O)[C@H](O)[C@@H](O)[C@@H]2O)[C@H](O)[C@H](O)[C@H]1O | 2.29% | 
O=c1[nH]c(/C=C/c2cccc(Br)c2)nc2ccccc12 | -10.9% | 
COc1ccccc1OCC(=O)Nc1nnc2n1CCS2 | -3.73% | 
O=C(CCN1CCc2ccccc2C(O)(c2ccccc2)C1)c1ccc2c(c1)OCCO2 (stereo not drawn) |  | 35.5 µM (active)
COc1ccccc1-c1cc(C(F)(F)F)nc(S(=O)(=O)CCCC(=O)Nc2ccc(F)cc2F)n1 |  | 56.2 µM (active)
CCn1c(SC)nc(O)c(C(c2ccc(OC)c(O)c2)c2c(O)nc(SC)n(CC)c2=O)c1=O |  | 35.5 µM (active)
COC(=O)c1nc(NC(=O)c2ccccc2)n[nH]1 | -20% | 
COc1cc2c(cc1OC)[C@@H](Cc1cc(OC)c(OC)c(OC)c1)[N+](C)(CCCOC(=O)CC/C=C/CCC(=O)OCCC[N+]1(C)CCc3cc(OC)c(OC)cc3[C@H]1Cc1cc(OC)c(OC)c(OC)c1)CC2 (stereo partly drawn) | 3.39% | 
CC(=O)OC1=C(C(C)=O)N(Cc2ccccc2)S(=O)(=O)c2ccccc21 | 8.35% | 
CCc1c(C)sc(NC(=O)C2c3ccccc3Oc3ccccc32)c1C(=O)OC(C)C | -13.1% | 
Cc1ccc(OC(=O)CCC(=O)Nc2ccc(Br)cc2)cc1 | 4.03% | 
CCOC(=O)c1cc2c(=O)n3ccccc3nc2n(CCCOC)c1=NC(=O)C(C)(C)Oc1ccc(Cl)cc1 | -19.6% | 
CC(Sc1nnc2c(n1)C1CCC2(C)C1(C)C)C(=O)Nc1ccccc1 (stereo not drawn) | -21.5% | 
Cc1ccc(NC(=O)CSc2nc3c([nH]c4ccccc43)c(=O)n2-c2ccccc2)c(C)c1 | 3.26% | 
COc1cc(/C=C2/C(=O)NN(c3cccc(Cl)c3)C2=O)cc(Br)c1O |  | 22.4 µM (active)
CCOc1ccc(CNC(=O)c2cc(=O)[nH]c3ccc(S(=O)(=O)N4CCCCC4)cc23)cc1 | 6.6% | 
COc1ccc(S(=O)(=O)Nc2ccccc2C(=O)N2CCCC2)cc1C | 4.61% | 
COc1ccc(NS(=O)(=O)c2ccc(N3CCOCC3)c(NC(=O)/C=C/C(=O)O)c2)cc1 | 1.49% | 
CCN1/C(=C/C(=S)Nc2ccccc2)Sc2ccccc21 |  | 70.8 µM (active)
